PubChem BioAssay AID1159580 (chemical genetic matrix, 2015)
Several values for one entry are separate records, joined by “and”; a condition that tells them apart may be missing. Equal values may be shown once. Out of some 5,500 compounds screened, about 2,000 (36%) were called active. Another 18% or so got no clear call; they are omitted. No stated cut-off is given here; in the data, active means normalized growth mostly below about 0.91 (no sharp cut-off); inconclusive means no clear call, values can overlap the other calls; inactive means mostly above about 0.92. Some of the results follow.

Experiment: chemical genetic growth profiling, strain panel (AID 1159580);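 further: tested at 20 µM; growth read once vehicle control cultures reached saturation at 30 °C; 1 = growth at the plate median or of vehicle wells; lower values mean less growth of the strain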
Details: S. cerevisiae deletion strains, growth OD

Measured: normalized growth

OC(CCN1CCCC1)(c1ccccc1)C1CCCCC1 (centres undefined)
inactive: locus YAL021C, strain ccr4, active compounds read low 0.994 | locus YAL026C, strain drs2, active compounds read low 1 | locus YAL030W, strain snc1, active compounds read low 0.986 | locus YBL061C, strain skt5, active compounds read low 0.989 | locus YBR009C, strain hhf1, active compounds read low 1 | locus YBR021W, strain FUR4, active compounds read low 0.947 | locus YBR023C, strain chs3, active compounds read low 0.987 | locus YBR171W, strain sec66, active compounds read low 0.965 | locus YBR229C, strain ROT2, active compounds read low 0.988 | locus YBR231C, strain swc5, active compounds read low 0.977 | locus YBR279W, strain paf1, active compounds read low 1 | locus YCL011C, strain gbp2, active compounds read low 0.998 | locus YCL016C, strain dcc1, active compounds read low 1.01 | locus YCL029C, strain bik1, active compounds read low 0.985 | locus YCL061C, strain MRC1, active compounds read low 0.976 | locus YCL069W, strain vba3, active compounds read low 0.98 | locus YCR088W, strain abp1, active compounds read low 0.976 | locus YDL005C, strain med2, active compounds read low 0.984 | locus YDL035C, strain GPR1, active compounds read low 0.994 | locus YDL040C, strain nat1, active compounds read low 0.989 | locus YDL074C, strain BRE1, active compounds read low 1.01 | locus YDL101C, strain DUN1, active compounds read low 0.995 | locus YDL134C, strain PPH21, active compounds read low 0.99 | locus YDL185W, strain tfp1, active compounds read low 0.979 | locus YDL192W, strain arf1, active compounds read low 0.986 | locus YDR001C, strain nth1, active compounds read low 0.991 | locus YDR069C, strain doa4, active compounds read low 0.986 | locus YDR101C, strain arx1, active compounds read low 0.982 | locus YDR137W, strain rgp1, active compounds read low 1.05 | locus YDR150W, strain NUM1, active compounds read low 1 | locus YDR159W, strain sac3, active compounds read low 0.991 | locus YDR162C, strain NBP2, active compounds read low 0.995 | locus YDR195W, strain ref2 0.942 | locus YDR297W, strain sur2, active compounds read low 0.978 | locus YDR318W, strain mcm21, active compounds read low 0.973 | locus YDR334W, strain swr1, active compounds read low 0.983 | locus YDR335W, strain msn5, active compounds read low 0.981 | locus YDR388W, active compounds read low 0.976 | locus YDR392W, strain spt3, active compounds read low 1 | locus YDR502C, strain sam2, active compounds read low 1 | locus YEL003W, strain gim4, active compounds read low 0.975 | locus YEL037C, strain rad23, active compounds read low 0.982 | locus YEL061C, strain CIN8 (second series), active compounds read low 0.986 | locus YEL061C, strain CIN8, active compounds read low 0.998 | locus YER015W, strain faa2, active compounds read low 0.989 | locus YER016W, strain bim1, active compounds read low 0.998 | locus YER110C, active compounds read low 0.975 | locus YER111C, strain swi4, active compounds read low 1 | locus YER155C, strain BEM2 (second series), active compounds read low 0.946 | locus YER155C, strain BEM2, active compounds read low 0.99 | locus YER167W, strain BCK2, active compounds read low 0.992 | locus YFR010W, strain ubp6, active compounds read low 0.976 | locus YGL078C, strain dbp3, active compounds read low 0.985 | locus YGL086W, strain mad1, active compounds read low 0.994 | locus YGL167C, strain pmr1, active compounds read low 0.985 | locus YGL173C, strain kem1, active compounds read low 0.972 | locus YGL227W, strain vid30, active compounds read low 0.99 | locus YGL240W, strain doc1, active compounds read low 0.963 | locus YGL248W, strain PDE1, active compounds read low 0.996 | locus YGL253W, strain hxk2, active compounds read low 1.01 | locus YGR078C, strain PAC10, active compounds read low 0.998 | locus YGR135W, strain pre9, active compounds read low 0.983 | locus YGR229C, strain SMI1, active compounds read low 0.993 | locus YGR252W, strain gcn5, active compounds read low 1.01 | locus YHR013C, strain ard1, active compounds read low 1 | locus YHR027C, strain rpn1, active compounds read low 0.991 | locus YHR030C, strain SLT2, active compounds read low 0.987 and 1.02 | locus YHR079C, strain IRE1 (second series), active compounds read low 0.977 | locus YHR079C, strain IRE1, active compounds read low 1.02 | locus YHR094C, strain hxt1, active compounds read low 0.975 | locus YHR129C, strain ARP1, active compounds read low 1 | locus YHR142W, strain chs7, active compounds read low 0.999 | locus YHR200W, strain rpn10, active compounds read low 0.974 | locus YIL066C, strain RNR3, active compounds read low 0.989 | locus YIL073C, strain SPO22, active compounds read low 0.957 | locus YIL125W, strain kgd1, active compounds read low 0.967 | locus YIR030C, strain dcg1, active compounds read low 0.985 | locus YJL092W, strain hpr5, active compounds read low 0.969 | locus YJL095W, strain BCK1 (second series), active compounds read low 0.986 | locus YJL095W, strain BCK1, active compounds read low 1 and 1.03 | locus YJL115W, strain asf1, active compounds read low 0.987 | locus YJL129C, strain trk1, active compounds read low 0.973 | locus YJL134W, strain LCB3, active compounds read low 0.994 | locus YJL154C, strain vps35, active compounds read low 0.991 | locus YJL164C, strain tpk1, active compounds read low 1.01 | locus YJL166W, strain qcr8, active compounds read low 0.952 | locus YJL168C, strain set2, active compounds read low 0.974 | locus YJL187C, strain SWE1 (second series), active compounds read low 0.989 | locus YJL187C, strain SWE1, active compounds read low 0.996
